# Results filed as inconclusive are left out. Calls of active or inactive are those of the source. Calls follow the shape of the dose curve; as a rule, active = well fitted curve in the direction sought with a large enough effect; inconclusive = small, poorly fitted or top-dose-only effect, or another doubt; inactive = no such curve, though single readings can be large; an effect the other way counts as inactive or inconclusive.
# Molecular target: Rap guanine nucleotide exchange factor 3 (Homo sapiens) (UniProt O95398)
# Sequence (O95398 whole entry, looked up): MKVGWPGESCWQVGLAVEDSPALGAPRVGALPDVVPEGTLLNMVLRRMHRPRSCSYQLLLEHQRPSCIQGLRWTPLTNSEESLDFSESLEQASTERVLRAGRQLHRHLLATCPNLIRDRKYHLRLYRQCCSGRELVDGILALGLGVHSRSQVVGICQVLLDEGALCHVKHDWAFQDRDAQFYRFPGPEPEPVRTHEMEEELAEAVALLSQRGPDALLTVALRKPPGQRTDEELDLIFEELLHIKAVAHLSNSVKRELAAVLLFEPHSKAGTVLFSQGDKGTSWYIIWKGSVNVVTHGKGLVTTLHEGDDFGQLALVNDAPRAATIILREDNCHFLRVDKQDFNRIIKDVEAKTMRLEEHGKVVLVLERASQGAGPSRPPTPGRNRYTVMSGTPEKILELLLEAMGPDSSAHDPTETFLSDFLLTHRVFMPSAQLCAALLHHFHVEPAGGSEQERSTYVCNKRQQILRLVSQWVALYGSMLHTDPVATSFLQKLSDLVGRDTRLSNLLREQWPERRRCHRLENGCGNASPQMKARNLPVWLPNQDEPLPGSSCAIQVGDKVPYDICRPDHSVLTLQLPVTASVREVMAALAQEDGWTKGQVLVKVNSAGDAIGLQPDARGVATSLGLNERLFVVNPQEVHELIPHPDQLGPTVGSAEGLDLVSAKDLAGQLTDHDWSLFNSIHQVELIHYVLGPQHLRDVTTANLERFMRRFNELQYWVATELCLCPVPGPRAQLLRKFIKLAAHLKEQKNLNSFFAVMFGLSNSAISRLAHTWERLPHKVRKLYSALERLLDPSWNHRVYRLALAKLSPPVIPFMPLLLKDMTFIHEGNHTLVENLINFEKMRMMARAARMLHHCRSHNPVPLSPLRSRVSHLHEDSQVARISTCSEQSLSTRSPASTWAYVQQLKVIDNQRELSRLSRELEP
# Experiment: Counterscreen qHTS for antagonist of cAMP-regulated guanine nucleotide exchange factor 3 (EPAC1) (AID 1645888);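 also: fluorescence loss as bound BODIPY-GDP is released from Rap1B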
# Details: Rap1B-BODIPY-GDP nucleotide exchange, fluorescence; series mostly up to 154 µM; activity change, negative = inhibition: at the top concentration
# Summary of the method: (§1)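 Rap1B–BODIPY-GDP (250 nM) with 50 uM GDP; compounds pin-transferred to 9.74 nM–152 uM final (activator) or from 7.32 nM upwards (inhibitor). Fluorescence Ex/Em 480/540 nm read at 5 and 30 min, then after adding cAMP or buffer, at room temperature.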
# Also: % of control where 0% means no effect.
row,Compound,"activity change, negative = inhibition"
1,CCOC(=O)C1(C)C=C(Nc2ccc(C(N)=O)cc2)C(=O)N1c1ccccc1 (stereo unspecified),-4.75% (inactive)
2,COc1cccc(/C=N/Nc2ccc(S(=O)(=O)Nc3ccccc3C(=O)O)cc2[N+](=O)[O-])c1O,-5.08% [at 30.8 µM] (inactive)
3,Cc1ccc(NS(=O)(=O)c2cccc3cccnc23)c(Cl)c1,-16.3% (inactive)
4,NC(N)=N/N=C/c1ccc(OCc2ccc(Cl)cc2Cl)cc1,10.5% [at 30.8 µM] (inactive)
5,CC(=O)N1CCc2nc3sc(C(=O)c4ccc(F)cc4)c(N)c3c(C(F)(F)F)c2C1,37.6% (inactive)
6,CC1(C)CC2CC(C)(CN2C(=O)c2cc(-c3ccccc3O)on2)C1 (stereo unspecified),5.82% [at 30.8 µM] (inactive)
7,O=C(O)c1ccc(Nc2nc(-c3cc4ccccc4oc3=O)cs2)cc1O,-3.53% (inactive)
8,COc1ccc(/C(O)=C/c2nc3ccccc3n(-c3ccccc3)c2=O)cc1,29.3% (inactive)
9,COC(/C(=N/O)c1ccc(Cl)cc1)c1ccccc1 (stereo unspecified),-2% [at 30.8 µM] (inactive)
10,COc1ccc(CCn2c(O)cc3nn(-c4nc5ccccc5s4)c(=O)c-3c2C)cc1,-22.2% (inactive)
11,COc1ccc(CN(Cc2ccco2)C(=O)c2ccccc2F)cc1,13.6% (inactive)
12,O=C(CSc1ncnc2[nH]ncc12)Nc1cccc(Oc2ccccc2)c1,-9.96% [at 30.8 µM] (inactive)
13,CCOc1cc(/C=C2\SC(=Nc3ccc(CC)cc3)NC2=O)ccc1OCC(=O)O,8.23% (inactive)
14,S=c1[nH]nc(-c2cc(-c3ccccc3)n[nH]2)n1/N=C/c1ccc(Cl)c(Cl)c1,-11.9% [at 30.8 µM] (inactive)
15,CC1=CC(=C(C#N)c2nc3ccccc3s2)C=C(C)N1Cc1ccco1,19.4% (inactive)
16,COc1ccc(C(=O)NCCn2cc(SCC(=O)NCCc3ccc(OC)c(OC)c3)c3ccccc32)cc1,-23.6% (inactive)
17,O=c1oc2c3c(ccc2c2ccccc12)OCN(Cc1cccc(Cl)c1)C3,40.7% (inactive)
18,COc1cc(/C=C2\CCn3c2nc2cc(C(=O)O)ccc2c3=O)ccc1OC(F)F,-24.2% (inactive)
19,O=[N+]([O-])c1ccc(NS(=O)(=O)c2ccccc2)c(Cl)c1,6.45% (inactive)

row,Compound,"activity change, negative = inhibition"
1,CC(/C=C1\SC(=S)N(c2ccc(C(=O)O)cc2)C1=O)=C\c1ccccc1,1.04% [at 30.8 µM] (inactive)
2,O=c1oc2ccc(Cl)cc2nc1/C=C(\O)c1cccs1,7.64% [at 30.8 µM] (inactive)
3,COc1ccc(C(=O)c2ccc(Br)cc2)c(OC)c1OC,4.67% (inactive)
4,COc1ccc2c(c1)C(SCC(=O)NCCc1ccc(Cl)cc1)CC(C)(C)O2 (stereo unspecified),8.95% [at 30.8 µM] (inactive)
5,CCOc1ccc(/C=C2\SC(=S)N(NS(=O)(=O)c3ccccc3)C2=O)cc1OC,2.25% (inactive)
6,CCOC(=O)c1c(CSc2ccccc2)n(C)c2cc(Br)c(OCC(O)CNC(CO)(CO)CO)cc12 (stereo unspecified),6.39% (inactive)
7,COc1cc2ccccc2cc1C(=O)NC(=S)Nc1cccc(C(=O)O)c1,-9.48% [at 30.8 µM] (inactive)
8,COc1cc2cc(Oc3ccc4ccc(=O)oc4c3)c(=O)oc2cc1O,-3.83% [at 30.8 µM] (inactive)
9,Cc1cc(Br)cn2c(Cc3ccsc3)c(-c3ccco3)nc12,4.94% [at 30.8 µM] (inactive)
10,O=C(O)COc1ccccc1/C=N/Nc1ccc(S(=O)(=O)Nc2ccc(Cl)cc2)cc1[N+](=O)[O-],-8.36% [at 30.8 µM] (inactive)
11,O=C(O)CC/C(=C\c1cccc(NC(=O)c2ccccc2Cl)c1)c1nc2ccccc2s1,27.2% (inactive)
12,CNc1ccc(/C=C(\CCC(=O)O)c2nc3ccccc3s2)cc1[N+](=O)[O-],-16.8% [at 30.8 µM] (inactive)
13,Cc1cc2nc3c(=O)n(Cc4ccccc4)c(=O)[nH]c3nc2cc1N,0.816% [at 30.8 µM] (inactive)
14,Cc1c(CCC(=O)O)c(=O)oc2cc(OCc3ccccc3Br)ccc12,12.2% (inactive)
15,CCc1ccc(N=C2NC(=O)/C(=C/c3ccc(OCC(=O)O)cc3)S2)cc1,-19.4% [at 30.8 µM] (inactive)
16,Cn1c(SCC(=O)Nc2cccc(C(=O)O)c2)nnc1-c1cc2cc(Br)ccc2o1,4.12% (inactive)
17,O=C(N/N=C/c1ccc(O)c(O)c1)C1c2ccccc2Oc2ccccc21,-1.21% (inactive)
18,CC(C)(C)CNC(=O)c1cccc2c1C(=O)c1ccc(-c3cc4ccccc4o3)cc1S2(=O)=O,4.17% (inactive)
19,CCOC(=O)c1cc(-c2ccc(/C=C3/C(=O)N(c4ccc(C(=O)O)cc4)N=C3C)o2)ccc1Cl,-22.8% (inactive)

# Molecular target: Rap guanine nucleotide exchange factor 3 (Homo sapiens) (UniProt O95398)
# Experiment: Counterscreen qHTS for agonist of cAMP-regulated guanine nucleotide exchange factor 3 (EPAC1) (AID 1645889); also: nearly all actives have a fitted effect of over 40% in size
# Details: EPAC1 Rap1B-BODIPY-GDP exchange, fluorescence; series mostly up to 154 µM; activation: at the top concentration
# Summary of the method: as §1
row,Compound,activation
1,COc1cccc(/C=N/Nc2ccc(S(=O)(=O)Nc3ccccc3C(=O)O)cc2[N+](=O)[O-])c1O,20% [at 30.8 µM] (inactive)
2,Cc1ccc(NS(=O)(=O)c2cccc3cccnc23)c(Cl)c1,21.9% (inactive)
3,NC(N)=N/N=C/c1ccc(OCc2ccc(Cl)cc2Cl)cc1,27.4% [at 30.8 µM] (inactive)
4,CC1(C)CC2CC(C)(CN2C(=O)c2cc(-c3ccccc3O)on2)C1 (stereo unspecified),17.1% [at 30.8 µM] (inactive)
5,COc1ccc(CCn2c(O)cc3nn(-c4nc5ccccc5s4)c(=O)c-3c2C)cc1,17.1% (inactive)
6,CCOc1cc(/C=C2\SC(=Nc3ccc(CC)cc3)NC2=O)ccc1OCC(=O)O,-3.03% (inactive)
7,S=c1[nH]nc(-c2cc(-c3ccccc3)n[nH]2)n1/N=C/c1ccc(Cl)c(Cl)c1,18.4% [at 30.8 µM] (inactive)
8,COc1ccc(C(=O)NCCn2cc(SCC(=O)NCCc3ccc(OC)c(OC)c3)c3ccccc32)cc1,15.6% (inactive)
9,O=c1oc2c3c(ccc2c2ccccc12)OCN(Cc1cccc(Cl)c1)C3,55.1% (inactive)
10,COc1cc(/C=C2\CCn3c2nc2cc(C(=O)O)ccc2c3=O)ccc1OC(F)F,13.6% (inactive)
11,O=[N+]([O-])c1ccc(NS(=O)(=O)c2ccccc2)c(Cl)c1,12% (inactive)
12,CC(/C=C1\SC(=S)N(c2ccc(C(=O)O)cc2)C1=O)=C\c1ccccc1,18.6% [at 30.8 µM] (inactive)
13,O=c1oc2ccc(Cl)cc2nc1/C=C(\O)c1cccs1,11.4% [at 30.8 µM] (inactive)
14,COc1ccc(C(=O)c2ccc(Br)cc2)c(OC)c1OC,12.7% (inactive)
15,CCOc1ccc(/C=C2\SC(=S)N(NS(=O)(=O)c3ccccc3)C2=O)cc1OC,6.46% (inactive)
16,CCOC(=O)c1c(CSc2ccccc2)n(C)c2cc(Br)c(OCC(O)CNC(CO)(CO)CO)cc12 (stereo unspecified),6.19% (inactive)
17,COc1cc2ccccc2cc1C(=O)NC(=S)Nc1cccc(C(=O)O)c1,7.44% [at 30.8 µM] (inactive)
18,Cc1cc(Br)cn2c(Cc3ccsc3)c(-c3ccco3)nc12,27.6% [at 30.8 µM] (inactive)
19,O=C(O)COc1ccccc1/C=N/Nc1ccc(S(=O)(=O)Nc2ccc(Cl)cc2)cc1[N+](=O)[O-],17.2% [at 30.8 µM] (inactive)
20,O=C(O)CC/C(=C\c1cccc(NC(=O)c2ccccc2Cl)c1)c1nc2ccccc2s1,14.9% (inactive)
21,CNc1ccc(/C=C(\CCC(=O)O)c2nc3ccccc3s2)cc1[N+](=O)[O-],19.8% [at 30.8 µM] (inactive)
22,Cc1c(CCC(=O)O)c(=O)oc2cc(OCc3ccccc3Br)ccc12,7.78% (inactive)
23,CCc1ccc(N=C2NC(=O)/C(=C/c3ccc(OCC(=O)O)cc3)S2)cc1,14.2% [at 30.8 µM] (inactive)
24,Cn1c(SCC(=O)Nc2cccc(C(=O)O)c2)nnc1-c1cc2cc(Br)ccc2o1,9.81% (inactive)
25,CC1(Cc2cc(Cl)ccc2C(F)(F)F)C(=O)Nc2c(Cl)cccc21 (stereo unspecified),15% (inactive)
26,CC(C)(C)CNC(=O)c1cccc2c1C(=O)c1ccc(-c3cc4ccccc4o3)cc1S2(=O)=O,20.7% (inactive)
27,COc1cc(/C=C2\SC(=Nc3ccccc3)N(CCc3c[nH]c4ccccc34)C2=O)ccc1OC(C)C(=O)O (stereo unspecified),14.7% (inactive)
28,CCOC(=O)c1cc(-c2ccc(/C=C3/C(=O)N(c4ccc(C(=O)O)cc4)N=C3C)o2)ccc1Cl,13% (inactive)

# Reference: PubChem BioAssay (NCATS)
